Experimental data published in PubChem BioAssay (NCI).
The panel holds about 83,000 compounds, 20% with a hit somewhere; the sample as a whole holds those more often.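 Activity criterion: percent growth below 10, measured after cells in 96-well plates were exposed to a single compound concentration for 48 hours.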 Activity calls are given as the source filed them.

Assays:
Test in all cases: NCI-60 one-dose screen, 48 h (100 = growth as untreated, 0 = no growth, -100 = all killed)
Conditions in all cases: 10 µM unless noted
T-47D breast = test system: T-47D breast
BT-549 breast = test system: BT-549 breast
MDA-MB-435 melanoma = test system: MDA-MB-435 melanoma
SW-620 colon = test system: SW-620 colon
MCF7 breast = test system: MCF7 breast
HCT-116 colon = test system: HCT-116 colon
HCC-2998 colon = test system: HCC-2998 colon
KM12 colon = test system: KM12 colon

Measured: growth

O=C(CNc1ccc(Cl)cc1)Nc1ccc(-c2nc3ccccc3s2)cc1
inactive: BT-549 breast 16.7% | MDA-MB-435 melanoma 62.8% | SW-620 colon 22.6% | MCF7 breast 11.5% | HCT-116 colon 23.3% | KM12 colon 80.7%
active: T-47D breast 4.58% | HCC-2998 colon -16.2%

CN(C)CCCNC(=O)C(c1ccccc1)c1ccccc1
inactive: T-47D breast 87.9% | BT-549 breast 106% | MDA-MB-435 melanoma 108% | SW-620 colon 100% | MCF7 breast 96.3% | HCT-116 colon 94.3% | HCC-2998 colon 99.1% | KM12 colon 111%

O=C1CCCCN1CCCCC#Cc1ccccc1C#Cc1ccc([N+](=O)[O-])cc1
inactive: T-47D breast 49.4% | BT-549 breast 65.9% | MDA-MB-435 melanoma 45.5% | SW-620 colon 27.3% | MCF7 breast 49.6% | HCT-116 colon 23.1% | HCC-2998 colon 67.2% | KM12 colon 27.2%

COc1cc(-c2csc(NC(=O)c3cc(C(F)(F)F)cc(C(F)(F)F)c3)n2)cc(OC)c1OC
inactive: BT-549 breast 18.7% | MDA-MB-435 melanoma 28.6% | SW-620 colon 44% | MCF7 breast 18.4% | HCT-116 colon 14.4% | HCC-2998 colon 31% | KM12 colon 22.1%
active: T-47D breast -15.9%

COc1cc(C(=O)/C=C/c2cc(C(=O)c3cc(OC)c(OC)c(OC)c3)ccc2OC)ccc1N
active: BT-549 breast -51.3% | MDA-MB-435 melanoma 2.47% | SW-620 colon -57.3% | MCF7 breast 6.6% | HCT-116 colon -73.8% | HCC-2998 colon -80% | KM12 colon -57.2%
inactive: T-47D breast 18%

CCC1=C[C@@H]2CN(C1)Cc1c([nH]c3ccccc13)[C@@](C(=O)OC)(c1cc3c(cc1OC)N(C=O)[C@H]1[C@@](O)(C(=O)OC)[C@H](OC(C)=O)[C@]4(CC)[C@@H]5C[C@@H]5CN5CC[C@]31[C@@H]54)C2
active: MDA-MB-435 melanoma -57.1% | HCT-116 colon 7.99% | HCC-2998 colon -13% | KM12 colon 8.8%
inactive: T-47D breast 97.5% | BT-549 breast 47.9% | SW-620 colon 26.3% | MCF7 breast 10.9%

CC(=O)/C=C/c1cc2cc(Cl)ccc2[nH]c1=O
inactive: T-47D breast 50% | BT-549 breast 65.5% | MDA-MB-435 melanoma 94.2% | SW-620 colon 80.4% | MCF7 breast 30.5% | HCT-116 colon 48.1% | HCC-2998 colon 95.2% | KM12 colon 60%

CCC(=O)Oc1ccc2c(c1)CC[C@@H]1[C@@H]2CC[C@]2(C)C[C@H](OC(=O)CC)C[C@@H]12
active: MDA-MB-435 melanoma 0.38%
inactive: T-47D breast 83.7% | BT-549 breast 60.1% | SW-620 colon 48.2% | MCF7 breast 68.5% | HCT-116 colon 50.5% | HCC-2998 colon 85% | KM12 colon 53.5%

CC(C)(C)OC(=O)N[C@@H](Cc1ccccc1)C(=O)N(Cc1ccccc1)C1(C(=O)NCc2ccccc2)CCN(Cc2ccccc2)CC1
inactive: T-47D breast 38% | BT-549 breast 71% | MDA-MB-435 melanoma 41% | SW-620 colon 22.9% | MCF7 breast 25.2% | HCT-116 colon 20.9% | HCC-2998 colon 47% | KM12 colon 18.7%

CCn1cc(C(=O)O)c(=O)c2cc(F)c(N3CCN(S(=O)(=O)c4ccc(Cl)cc4Cl)CC3)cc21
inactive: MDA-MB-435 melanoma 12.8% | SW-620 colon 16.4% | MCF7 breast 89.2% | HCC-2998 colon 30.6%
active: T-47D breast 1.7% | BT-549 breast -4.59% | HCT-116 colon 6.37% | KM12 colon 9.4%

CCO/C=N/NC(=O)c1ccncc1
inactive: T-47D breast 106% | BT-549 breast 114% | MDA-MB-435 melanoma 110% | SW-620 colon 104% | MCF7 breast 101% | HCT-116 colon 105% | HCC-2998 colon 113% | KM12 colon 106%

CCN(C(=O)c1cc2ncccc2[nH]1)[C@H]1CCC[C@@H](NCc2cccc(F)c2)C1
inactive: T-47D breast 78.1% | BT-549 breast 104% | MDA-MB-435 melanoma 97.4% | SW-620 colon 98.5% | MCF7 breast 95.7% | HCT-116 colon 111% | HCC-2998 colon 91.6% | KM12 colon 97.3%

CS(=O)(=O)N(c1cc(-c2ccc3ncnc(Nc4cccc(Cl)c4)c3c2)cnc1Cl)S(C)(=O)=O
active: T-47D breast -2.25% | BT-549 breast -8.61% | MCF7 breast 4.87%
inactive: MDA-MB-435 melanoma 15.9% | SW-620 colon 20.4% | HCT-116 colon 12.1% | HCC-2998 colon 23.9% | KM12 colon 21.3%

COc1ccc(C2CC(c3cccs3)=NN2c2ccc(S(=O)(=O)NC(=O)NCc3cccc(OC)c3)cc2)cc1 (stereo not drawn)
inactive: T-47D breast 85.7% | BT-549 breast 116% | MDA-MB-435 melanoma 52.3% | SW-620 colon 107% | MCF7 breast 99% | HCT-116 colon 98.8% | HCC-2998 colon 111% | KM12 colon 98.5%

CCCCCc1c(C)[nH]c(/C=c2\[nH]/c(=C3/C=c4ccccc4=N3)cc2OC)c1C
active: T-47D breast -6.71% | BT-549 breast -35.2% | MDA-MB-435 melanoma -53.6% | SW-620 colon -36.1% | MCF7 breast -54.5% | HCT-116 colon -97.2% | HCC-2998 colon -11.4% | KM12 colon -21.7%

O=C(CNc1c(Cl)cccc1Cl)Nc1ccc(-c2nc3ccccc3s2)cc1
inactive: BT-549 breast 22% | MDA-MB-435 melanoma 67.9% | SW-620 colon 35.3% | MCF7 breast 14.6% | HCT-116 colon 29.9% | HCC-2998 colon 35.6% | KM12 colon 91.3%
active: T-47D breast -19%

C=C1C(=O)O[C@H]2[C@H]1CC/C(Cn1cc(-c3ccsc3)nn1)=C\CC[C@@]1(C)O[C@@H]21
inactive: KM12 colon 34.3%
active: T-47D breast -62% | BT-549 breast -56.3% | MDA-MB-435 melanoma -16% | SW-620 colon -71.3% | MCF7 breast -72.6% | HCT-116 colon -96.4% | HCC-2998 colon -46.7%

COc1cc(NC(=O)CCl)ccc(=O)c1
inactive: T-47D breast 67.1% | BT-549 breast 58.9% | MDA-MB-435 melanoma 69.8% | SW-620 colon 69.8% | MCF7 breast 56.8% | HCT-116 colon 62.6% | HCC-2998 colon 105% | KM12 colon 89.6%

O=c1oc2cc(OS(=O)(=O)c3ccc(F)cc3)ccc2c2c1CCCCC2
inactive: T-47D breast 30.3% | BT-549 breast 73.6% | MDA-MB-435 melanoma 78.5% | SW-620 colon 46.3% | MCF7 breast 59.9% | HCT-116 colon 54.4% | HCC-2998 colon 69.8% | KM12 colon 55.1%

O=[N+]([O-])c1ccc(S(=O)(=O)N2CCN(c3ccnc4cc(Cl)ccc34)CC2)c([N+](=O)[O-])c1
inactive: T-47D breast 60.3% | BT-549 breast 97.6% | MDA-MB-435 melanoma 98.1% | SW-620 colon 40.5% | MCF7 breast 52.7% | HCT-116 colon 77.5% | HCC-2998 colon 106% | KM12 colon 103%

O=C(NNC(=S)Nc1ccccc1)c1ccccn1
inactive: T-47D breast 53.2% | BT-549 breast 55.1% | MDA-MB-435 melanoma 48.4% | SW-620 colon 42.1% | MCF7 breast 27.2% | HCT-116 colon 26.7% | HCC-2998 colon 40.6% | KM12 colon 32.1%

Cc1nc2sccn2c1-c1csc(Nc2ccccc2Cl)n1
active: MDA-MB-435 melanoma 2.78%
inactive: T-47D breast 41% | BT-549 breast 40.6% | SW-620 colon 33.1% | MCF7 breast 33.9% | HCT-116 colon 27.8% | HCC-2998 colon 63.8% | KM12 colon 29.6%

O=S(=O)(NCCCNc1nccc(-c2c(-c3ccccc3)nc3sccn23)n1)c1ccc(F)cc1
active: T-47D breast 7.39%
inactive: BT-549 breast 54.3% | MDA-MB-435 melanoma 16.5% | SW-620 colon 53.8% | MCF7 breast 31.6% | HCT-116 colon 25.9% | HCC-2998 colon 86.4% | KM12 colon 39.4%

CCN(CC)c1cc(/C=C/c2ccc(OC)c(OC)c2)nc2cc(F)c(F)cc12
inactive: T-47D breast 40.2% | BT-549 breast 24.5% | MDA-MB-435 melanoma 100% | SW-620 colon 104% | MCF7 breast 65.3% | HCT-116 colon 24.3% | HCC-2998 colon 116% | KM12 colon 103%

NS(=O)(=O)c1ccc(CN2C(=O)c3cccc4cccc(c34)C2=O)cc1
inactive: T-47D breast 78.1% | BT-549 breast 96.2% | MDA-MB-435 melanoma 114% | SW-620 colon 104% | MCF7 breast 93.9% | HCT-116 colon 92.7% | HCC-2998 colon 107% | KM12 colon 99.1%

O=C1NCC(c2cc3ccccc3[nH]c2=O)Nc2ccccc21 (stereo not drawn)
inactive: T-47D breast 91% | BT-549 breast 96.3% | MDA-MB-435 melanoma 107% | SW-620 colon 102% | MCF7 breast 103% | HCT-116 colon 92.6% | HCC-2998 colon 104% | KM12 colon 103%

Cc1cc(-c2ccccc2)c(C)n1Cc1ccc(Cl)cc1
inactive: T-47D breast 50.5% | BT-549 breast 37.7% | SW-620 colon 22.7% | MCF7 breast 23.5% | HCT-116 colon 15% | HCC-2998 colon 74.2% | KM12 colon 27.6%
active: MDA-MB-435 melanoma -18.4%

O=c1oc2cc(OS(=O)(=O)c3ccccc3)c(Cl)cc2c2c1CCCCCC2
inactive: T-47D breast 73.9% | BT-549 breast 79.1% | MDA-MB-435 melanoma 90% | SW-620 colon 98.1% | MCF7 breast 90.6% | HCT-116 colon 74.8% | HCC-2998 colon 106% | KM12 colon 92.1%

CCCCC[C@@H]1Cc2cc(O)c(C(=O)O)c3c2[C@H](C[C@@]2(CCCO2)O3)O1
inactive: T-47D breast 108% | BT-549 breast 115% | MDA-MB-435 melanoma 97.2% | SW-620 colon 111% | MCF7 breast 102% | HCT-116 colon 100% | HCC-2998 colon 95.9% | KM12 colon 118%

Nc1cc2c(cc1N)-c1cc(N)c(N)cc1C2
inactive: T-47D breast 110% | BT-549 breast 79.7% | MDA-MB-435 melanoma 108% | SW-620 colon 102% | MCF7 breast 93.5% | HCT-116 colon 104% | HCC-2998 colon 105% | KM12 colon 101%

Cc1ccccc1C(=O)c1ccccc1C(=O)O
inactive: T-47D breast 107% | BT-549 breast 106% | MDA-MB-435 melanoma 105% | SW-620 colon 102% | MCF7 breast 100% | HCT-116 colon 103% | HCC-2998 colon 105% | KM12 colon 107%
